Hits are enriched below; roughly 10% of the tested compounds scored in any of these assays.
HPGD inh: qHTS Assay for Inhibitors of HPGD (15-Hydroxyprostaglandin Dehydrogenase); 15-hydroxyprostaglandin dehydrogenase [NAD(+)] (Homo sapiens), P15428; 150,000 tested, 4.3% active; purified HPGD, NADH fluorescence kinetic, PGE2 substrate; AID 894, 2007; Potency, µM, for the others: top-dose activity change, negative = inhibition, usual class: inhibitors; further: potency means the concentration at half of the fitted maximal effect
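NADH formation kinetics: reaction with 30 uM PGE2 and 1 mM NAD+ (final), 20 nM enzyme, Tris-HCl pH 8 with Tween 20, after 15 min compound preincubation at room temperature. Fluorescence change, last versus first of five reads.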
ALDH1A1 block: qHTS Assay for Inhibitors of Aldehyde Dehydrogenase 1 (ALDH1A1) | Aldehyde dehydrogenase 1A1 (Homo sapiens), P00352 | Purified ALDH1A1, NADH fluorescence, propionaldehyde substrate | Potency, µM (highest dose often 75.3 µM), without a hit: at the top dose activity, negative = inhibition, actives largely listed as inhibitors | 220,000 tested, 7.3% active;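 further: potency means the concentration at half of the fitted maximal effect; plate controls were no enzyme wells and a reference inhibitor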
Target sequence (P00352 whole entry, looked up): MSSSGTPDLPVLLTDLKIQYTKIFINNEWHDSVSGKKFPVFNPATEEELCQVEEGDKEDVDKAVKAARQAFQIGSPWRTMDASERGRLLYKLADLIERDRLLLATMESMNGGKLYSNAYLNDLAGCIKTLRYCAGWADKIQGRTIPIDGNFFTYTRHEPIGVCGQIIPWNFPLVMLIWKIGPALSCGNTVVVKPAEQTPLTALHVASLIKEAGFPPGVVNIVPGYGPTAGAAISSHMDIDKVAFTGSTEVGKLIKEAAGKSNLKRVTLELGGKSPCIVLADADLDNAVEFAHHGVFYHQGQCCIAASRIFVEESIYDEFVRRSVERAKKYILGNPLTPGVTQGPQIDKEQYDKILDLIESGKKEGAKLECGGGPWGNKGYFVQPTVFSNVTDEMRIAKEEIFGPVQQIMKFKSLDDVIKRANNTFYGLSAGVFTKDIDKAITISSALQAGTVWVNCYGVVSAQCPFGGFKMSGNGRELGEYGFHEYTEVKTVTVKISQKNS
Lamin A splicing: qHTS Assay for Modulators of Lamin A Splicing. HeLa LMNA splicing GFP/RFP minigene ratio, 48 h. Potency, µM (top dose mostly 46.1 µM), without a hit: at the highest dose ratio change, negative = inhibition, hits mostly inhibitors. 200,000 tested, 0.01% active; active means well fitted inhibition curve with a large enough effect in the signal ratio, with a control signal flat, not every such curve was filed as active; inconclusive means small, poorly fitted or top-dose-only effect, or effect the other way, or a change in a side signal; the % refers to the signal ratio; further: potency means the concentration at half of the fitted maximal effect
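Read-out is the ratio of GFP to DsRed2 object intensity, acquired by 488 nm laser-scanning cytometry on HeLa lamin A-EGFP minigene reporter cells. Compound incubation 48 hrs at 37 °C in Opti-MEM with 2% FBS; DMSO 0.5% final.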
IMPase inh: qHTS Assay for Identifying the Cell-Membrane Permeable IMPase Inhibitors; Inositol monophosphatase 1 (Rattus norvegicus), P97697; CHO-M1 cells, IP1 accumulation, HTRF TR-FRET ratio; inhibition (IP1 accumulation), % at 46.1 µM; 120,000 tested, under 10 active; active means well fitted curve in the direction sought with a large enough effect in the signal ratio, not every such curve was filed as active; inconclusive means small, poorly fitted or top-dose-only effect, or a change in a side signal; inactive means no such curve, though single readings can be large or run the other way; the % refers to the signal ratio;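 further: cells stimulated with carbachol in lithium chloride buffer; plate controls were DMSO basal wells for no effect and reference inhibitor wells for full effect; higher means more IMPase inhibition seen as more IP1 and lower FRET ratio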
Target sequence (P97697 whole entry, looked up): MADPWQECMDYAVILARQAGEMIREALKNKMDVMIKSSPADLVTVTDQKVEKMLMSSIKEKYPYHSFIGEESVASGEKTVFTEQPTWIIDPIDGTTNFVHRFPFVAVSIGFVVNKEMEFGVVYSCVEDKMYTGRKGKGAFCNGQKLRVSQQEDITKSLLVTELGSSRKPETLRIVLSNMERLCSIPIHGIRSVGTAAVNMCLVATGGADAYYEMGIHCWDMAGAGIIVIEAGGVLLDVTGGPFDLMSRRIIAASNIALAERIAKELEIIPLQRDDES
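Measured: the HTRF emission ratio (665/620 nm) plus the 620 nm donor channel, each fitted to the Hill equation to give AC50. Cells were CHO-M1 given compounds up to 46 uM and a 30 min carbachol stimulation at 37C.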
KinaseGlo FLuc: Counterscreen for Luciferase (Kinase-Glo TM) Inhibition. Luciferin 4-monooxygenase (Photuris pensylvanica), Q27757. Kinase-Glo luciferase, ATP luminescence, 8 min. Potency, µM (titrated, usually from 38.3 µM), without a hit: at the highest dose activity change, negative = inhibition, hits mostly inhibitors. 200,000 tested, 0.28% active. AID 1379, 2008; active means well fitted inhibition curve with a large enough effect; inconclusive means small, poorly fitted or top-dose-only effect; further: potency means the concentration at half of the fitted maximal effect; nearly all actives have a fitted effect of over 60% in size
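Compound is pinned into ATP-containing buffer (10 uM ATP, imidazole pH 7.2, 7 mM MgCl2). Kinase-Glo luciferase reagent is then added. Light output is recorded following an 8-min room-temperature incubation.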
PNC assembly inh: High Content Assay for Compounds that inhibit the Assembly of the Perinucleolar Compartment; PC3M PTB-GFP, PNC prevalence imaging, 16 h; stronger effect = lower value; activity change (PNC), negative = inhibition, % at 10 µM; 140,000 tested, 3.1% active; AID 2417, 2010;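 active means readout at or below -70, meaning at least 70% loss of cells showing the perinucleolar compartment, a nuclear body marking cancer cells; inconclusive means readout between -30 and a set limit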;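 further: plate controls were DMSO wells for no effect and camptothecin positive control wells for full effect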
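PC3M cells stably expressing PTB-GFP, 750–1000 cells/well, treated 16 h at 37 °C with compound (23 nl of library stock), in duplicate. After paraformaldehyde fixation and Hoechst stain, imaged at 20x; PNC prevalence scored by image analysis.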
Numbers without * were called inactive; u = inconclusive; x = no result given; ! = not confirmed by another sample; [ ] = another dose, or the depositor's remark. Unless noted, the call rests on the fitted dose curve; in most records, active means well fitted inhibition curve with a large enough effect (not every such curve was filed as active); inconclusive means small, poorly fitted or top-dose-only effect, or another doubt; inactive means no such curve, though single readings can be large or run the other way. Unless noted, on the % scale 0 is the no-effect control and ±100 the full control effect.

SMILES	HPGD inh	ALDH1A1 block	Lamin A splicing	IMPase inh	KinaseGlo FLuc	PNC assembly inh
O=C(CSc1nc2c([nH]c3ccccc32)c(=O)n1-c1cccc(Cl)c1)N1CCCC1	x	x	-7%[46 µM]	x	x	x
CCn1cc(C(=O)NCCc2ccccc2)c(=O)c2cc(S(=O)(=O)N3CCCC3)ccc21	x	32µM*	x	x	-1%	x
O=C(/C=C/c1ccc(O)c(O)c1)OCCc1ccccc1	u	u	u	x	-4%	x
Cc1nnc(NC(=O)CSc2cn(CCNC(=O)c3ccccc3)c3ccccc23)s1	-1%	1.6µM*	u	3	-2%	u
Cc1cc(-c2c(C)[nH]n(-c3ccc(Cl)cc3)c2=O)n(-c2ccccc2)n1	-5%	-5%	u	-1	0%	u
CCn1c(O)c(N=N)c2ccccc21	x	-4%	4%[46 µM]	x	6%	x
CC(=O)[C@@]1(O)CC[C@@H]2[C@@H]3CCC4=CC(=O)CC[C@@]4(C)[C@H]3CC[C@]21C	x	x	x	-2	x	x
O=C(CSc1nc2ncc(Br)cc2[nH]1)c1ccc([N+](=O)[O-])cc1	8.9µM*	u	-3%	-5	0%	u
CCC(=O)C(C(=O)OC)[C@H](CCc1ccccc1)NC(=O)OC (stereo not given in full)	-6%	3%	x	x	1%	x
CN(C)c1ccc(CNc2ncc(Br)cc2Br)cc1	-21%	3.2µM*	9%	11	-2%	4
C=CCCCCCCCCCCCC(O)CC(O)CO (stereo not given) (tested in a mixture with another compound)	-2%	5%	x	x	-3%	x
N#CC1=C(N)C(C#N)(C#N)[C@H](c2ccncc2)[C@H]2CC3(CC=C12)OCCO3	x	u	0%	12	x	-98*
COc1cccc(OCC(=O)NNC(=S)Nc2ccc(Cl)cc2Cl)c1	x	2µM*	x	x	1%	x
Cc1ccc(-c2nn(-c3ccccc3)cc2CNCc2ccccc2)cc1	x	22µM*	u	x	1%	x
COc1ccc(C(=O)Nc2nc3c(s2)CCCC3)cc1S(=O)(=O)N1CCCc2ccccc21	u	u	u	x	4%	-123*
CCc1ccc(CCC(=O)O)nc1	-1%	4%[13.5 µM]	x	x	0%[7.66 µM]	x
CC(C)NC(=O)NC(=O)CSc1nnc(COc2ccccc2Cl)o1	-5%	0%	-4%	1	4%	9
O=C1c2ccccc2C(=O)C12OC2c1cccc2ccccc12 (stereo not given)	u	1µM*	-10%	x	-1%	u
CCOc1cc(/C=C2\C(=O)N(c3cccc(C(F)(F)F)c3)C(=O)c3ccccc32)ccc1O	u	u	-1%	x	-2%	-4
C[C@@H](C(=O)NCC1CC1)[C@@H]1C[C@@]1(C)[C@@H](NC(=O)OCc1ccccc1)c1ccccc1	-25%	-9%	-7%	x	4%	-3
O=c1cc(CN2CCN(C/C=C/c3ccccc3)CC2)c2cc(O)ccc2o1	-15%	32µM*	u	9	-1%	u
Cc1ccc(C(=O)CN2/C(=C(\O)c3ccccc3)C(=O)c3ccccc3S2(=O)=O)c(C)c1	-22%	2.8µM*	u	-3	2%	17
O=C(O)CC1=C(O)C(=O)N(c2ccccc2)C1c1ccccc1 (stereo not given)	-16%	6.3µM*	8%	4	4%	-18
Cc1ccc2cc(C(c3nnnn3CC3CCCO3)N3CCc4ccccc4C3)c(=O)[nH]c2c1 (stereo not given)	u	18µM*	8%	0	1%	23
Cc1cccc(C)c1Nc1oc(-c2ccccc2)nc1-c1ccccc1F	-1%	u	x	x	-4%	x
SMILES	HPGD inh	ALDH1A1 block	Lamin A splicing	IMPase inh	KinaseGlo FLuc	PNC assembly inh
COc1ccc(C2=NN(C(C#N)c3ccc(OC)c(OC)c3)C(c3ccccc3)C2)cc1 (stereo not given)	-29%	18µM*	-8%	3	-5%	7
O=[N+]([O-])c1ccc2c(c1)C(N1CCOCC1)/C(=C/COc1ccc(F)cc1)O2 (stereo not given)	-14%	u	u	4	2%	5
Cc1cc(C)c(C)c(OCC(=O)Nc2ccc(S(=O)(=O)Nc3nc(C)cc(C)n3)cc2)c1	x	x	x	-1	x	x
CN(C)c1cccc(C(=O)NCc2ccc(Cl)cc2)c1	x	-14%	x	x	-3%	x
C=CC[C@@H]1C=C[C@H](Oc2ccc(C)cc2)[C@H](COC(=O)NCc2cccc3ccccc23)O1	x	-4%[13.5 µM]	x	x	x	x
CC(OC(=O)C1=Cc2ccccc2OC1)C(=O)NC1CCCC1 (stereo not given)	-23%	17%	-17%	0[1.84 µM]	5%	-90*
Clc1ccc(C2=NNC(=NCc3ccccc3)SC2)cc1	x	10µM*	x	x	1%	x
COc1ccc(NC(=O)CC2C(=O)NCCN2C(=O)c2ccccc2)cc1 (stereo not given)	x	-8%	x	x	x	x
O=C(Nc1ccc(Cc2ccncc2)cc1)c1cccc([N+](=O)[O-])c1	1.4µM*	7%	u	x	-1%	-17
CCOc1cccc(C(=O)NC(=S)Nc2ccc(N3CCCC3)cc2)c1	-6%	7.1µM*	-7%	3	-1%	u
CC1(C)CC(N(Cc2ccco2)C(=O)Cc2ccccc2)CCO1 (stereo not given)	-7%	1%	-4%	2	-3%	-10
Cc1nc2cnc(N3CCOCC3)nc2n(CCc2ccccc2)c1=O	x	u	-25%	x	x	x
COc1ccc(-c2nc(SCC(=O)N3CCC(C)CC3)n[nH]2)cc1	x	x	1%[46 µM]	x	x	x
CCCCC/C=C\C/C=C\CCCCCCCC(=O)NCCc1ccc(O)c(O)c1	-2%	-14%	x	x	-2%	x
O=C(CC(SCc1ccco1)c1ccc(O)cc1)c1cccs1 (stereo not given)	-13%	13µM*	9%	3	-2%	49
CCOc1cc(NC(=S)Nc2cccc(OC)c2)c(OCC)cc1NC(=O)C(C)C	-12%	u	10%	17	-1%	-106*
C[C@@]12C(=O)OC(=O)[C@@]1(C)[C@H]1CC[C@@H]2O1	x	x	x	12	x	x
O=C(NCc1cccnc1)c1ccc(Cl)cc1[N+](=O)[O-]	-3%	5%	-5%	-3	0%	u
CCc1ccc(NC(=O)CCc2c(C)n(C)c3cc(-c4ccccc4C)nn3c2=O)cc1	x	x	6%[46 µM]	x	x	x
CCOC(=O)COc1ccc2c(=O)c(-c3ccccc3)coc2c1	x	x	-12%[46 µM]	x	x	x
COCc1cc(C)nc(SCC[N+](C)(C)CC(=O)Nc2cccc(C(F)(F)F)c2)c1C#N	x	11µM*	x	x	0%	x
O=C(NCCCN1CCCC1=O)c1ccc2c(=O)n(Cc3ccco3)c(=S)[nH]c2c1	-4%	13µM*	-4%	x	0%	u
O=C(O)CCc1ccc(S(=O)(=O)NCCc2ccccc2)cc1	x	1.8µM*	-2%	-21	x	5
CCNc1nc(NC(C)C)nc(N(C#N)Cc2ccccc2)n1	-11%	1.8µM*	1%	4	-1%	u
